# According to PubChem BioAssay AID504834 (National Center for Advancing Translational Sciences (NCATS), 2011):
# In all, about 320,000 compounds went through this assay and about 22,000 (6.9%) were called active. Inconclusive results (about 27%) are left out. The full list was thinned out, with actives kept by preference. Unmarked numbers belong to inactive results. Calls follow the shape of the dose curve; as a rule, active = well fitted inhibition curve with a large enough effect; inconclusive = small, poorly fitted or top-dose-only effect, or another doubt; inactive = no such curve, though single readings can be large or run the other way.
# Assay: Primary qHTS for delayed death inhibitors of the malarial parasite plastid, 96 hour incubation
# Settings: P. falciparum luciferase reporter growth; series mostly up to 28.7 µM; activity change, negative = inhibition: at the top concentration
# Method in brief: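 Erythrocytes infected with luciferase-expressing P. falciparum were dispensed at 2% hematocrit and 0.05% parasitemia (final), then incubated with compounds 96 hours at 37 C in 5% CO2. Luminescence after detection reagent addition reported growth.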
# % is scaled to controls: 0 for no effect and ±100 for the full control effect; potency is read from the fitted curve at half-maximal effect.
Compound,"activity change, negative = inhibition",Potency
CC1CCN(C(=O)COC(=O)CCC(=O)c2cccs2)CC1,0.599%,–
Cc1cc(C)n(-c2nnc(N3CCN(c4ccccc4)CC3)nn2)n1,–,0.329 µM (active)
C/C=C/c1ccc(OCC(=O)OCC(=O)Nc2c(C)nn(-c3ccccc3)c2C)c(OC)c1,9.93%,–
Cc1ccccc1NC(=O)C1CCN(C(=O)NC2CCCCC2)CC1,14.1%,–
O=C1NCC(=O)N(Cc2ccccc2)/C1=C/c1ccccc1,3.39%,–
O=C(CCC1CCCC1)N=C1SC2CS(=O)(=O)CC2N1Cc1ccccc1 (centres undefined),37.1%,–
O=C(C1=C[C@H](c2ccc(C(F)(F)F)cc2)C[C@H](OCc2ccc(CO)cc2)O1)N1CCN(Cc2ccccc2)CC1,–,13.1 µM (active)
CCOc1cc(CN2CCCC(CO)(Cc3ccc(F)cc3F)C2)ccc1OC (centres undefined),-25%,–
S=C1Nc2cc(Cl)ccc2Sc2ccccc21,16.5%,–
Cn1c(=O)c2c(nc(NCc3ccccc3)n2CC(N)=O)n(C)c1=O,23.9%,–
COc1ccc(-n2ncc3c(N4CCCc5ccccc54)ncnc32)cc1,–,13.1 µM (active)
CCn1nc(C)c(/C=N/NC(=O)Cc2ccc(Cl)cc2)c1C,1.71%,–
Cc1cccc(N(C(=O)c2csnn2)C(C(=O)NCc2ccccc2)c2ccncc2)c1 (centres undefined),-0.692%,–
O=C(Cc1ccc(Cl)cc1)NC(=S)Nc1ccccc1O,45.3%,–
Cn1c(=O)n(C)c2cc(C(=O)Nc3ccc(Br)cc3)ccc21,9.04%,–
Cc1ccc2nc(Nc3ccccc3)cc(C)c2c1,213%,–
C/C=C/c1ccc(OCCCCN2CCC(C)CC2)c(OC)c1,–,5.22 µM (active)
COc1cccc2sc(NNC(=O)c3nc4ccccc4s3)nc12,–,9.28 µM (active)
COc1cccc(NC(=O)c2ccc(S(=O)(=O)N(C)C)cc2)c1,4.96%,–
O=C(O)c1cc(S(=O)(=O)N(Cc2ccccc2)c2ccccc2)ccc1Cl,68.6%,–
CC1CCCCN1CCCNc1ccc(C(CC(N)=O)NC(=O)c2ccccc2)cc1[N+](=O)[O-] (centres undefined),-34.8%,–
COc1ccc(Cl)cc1C(=O)OCC(=O)NCc1cccs1,-13.3%,–
Oc1ccc(/C=N/NC2=NCCCCC2)c(O)c1,27.9%,–
O=C(c1ccc(Cl)s1)N(Cc1nnc(-c2ccccc2Cl)o1)C1CC1,9.37%,–
C=CCn1c(CNS(=O)(=O)c2ccc(Br)cc2)nnc1SC,-3.42%,–
O=[N+]([O-])c1cccc2ncccc12,2.85%,–
Cc1ccc(C(=O)Oc2ccc(C(=S)N3CCOCC3)cc2)cc1,-3.89%,–
O=C1CCC(=O)N(O)CCCCCNC(=O)CCC(=O)N(O)CCCCCNC(=O)CCC(=O)N(O)CCCCCN1,–,10.4 µM (active)
Cc1cccc(C(=O)Nc2ccc(Oc3cnccn3)cc2)c1,63.5%,–
